Here are results for 5 molecules from PubChem BioAssay.

Assay [1] is described as follows: compounds binding Alexa647 anti-His antibody – biochemical, small-molecule microarray, 635 nm fluorescence, artefact control for SMM control protein annotation, primary screen (AID 1128).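 Note: score merges feature fluorescence with signal-to-noise for each printed compound spot.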 As to conditions: higher = more signal.
Assay [2] relates to Human papillomavirus type 1a E7 protein (residues 1-88). Description: HPV1a E7 small-molecule binders, primary screen, biochemical, small-molecule microarray, residues 1-88, 635 nm (AID 1129). As to conditions: small-molecule microarray binding, fluorescence 635 nm; higher = more signal.
For assay [3], the target named is Focal adhesion kinase 1 (Homo sapiens) (UniProt Q05397). Description: PTK2 protein binding on printed compound slides – biochemical, small-molecule microarray, 635/667 nm fluorescence, BSA, DTT, primary screen (AID 1130).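 Note: composite of spot emission at 667 nm and signal to noise over triplicate slides.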 As to conditions: 635 nm fluorescence, higher = more signal.
Assay [4] relates to Fibrinogen (Alexa647-labelled). As to the kind of experiment: Alexa647-fibrinogen binding to printed small molecules – biochemical, small-molecule microarray, 635/667 nm fluorescence, artefact control for SMM control-protein annotation, profiling panel (AID 1131).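 Note: z-score merges 667 nm fluorescence with per-spot signal-to-noise over triplicate slides.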 As to conditions: fibrinogen-A647 binding fluorescence, higher = more signal.
In assay [5] the target is Follistatin (Homo sapiens) (UniProt P19883). Description: FST protein binding to printed compounds – biochemical, small-molecule microarray, 635/667 nm fluorescence, primary screen (AID 1132). As to conditions: 635 nm fluorescence, higher = more signal.
Assay [6] has as its target Fibroblast growth factor 2 (Homo sapiens) (UniProt P09038). Description: basic fibroblast growth factor binding to printed compounds – biochemical, small-molecule microarray, 635/667 nm fluorescence, primary screen (AID 1133). As to conditions: FGF2, fluorescence 635/667, higher = more signal.
The nature of assay [7]: JC-1 mitochondrial potential readout, lung cancer cells – cell-based, A549, JC-1 fluorescence, basal, 24 h, 100 nL, profiling panel (AID 1138).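 Note: A549 lung adenocarcinoma cells under basal conditions with no added stimulus; test concentration not given here.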 As to conditions: higher = more signal.
Assay [8] relates to Lefty1. As to the kind of experiment: Lefty1 protein binding to printed compounds – biochemical, small-molecule microarray, 635/667 nm fluorescence, primary screen (AID 1139). As to conditions: fluorescence 635/667, higher = more signal.
Assay [9] relates to wheat germ agglutinin (Triticum aestivum), Alexa647-labelled. Description: Alexa647-WGA lectin binding to printed small molecules – biochemical, small-molecule microarray, 635/667 nm fluorescence, artefact control for SMM control-protein annotation, profiling panel (AID 1140).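 Note: score merges 667 nm feature emission with signal to noise over triplicate slides.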 As to conditions: WGA-A647 binding, 635 nm fluorescence, higher = more signal.
Assay [10] concerns the target Luciferin 4-monooxygenase (Photinus pyralis) (UniProt P08659). Description: inhibition of purified Photinus pyralis luciferase – biochemical, luminescence, purified enzyme, 2006 set, primary screen (AID 1141).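 Note: cell-free assay with purified firefly luciferase at 100 ng per well in PBS; test concentration not given here.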 As to conditions: purified firefly luciferase, SteadyGlo luminescence, 30 min; higher = more signal, called active from +8 up or from −8 down.
Assay [11] relates to Wnt5a (protein binding on small-molecule microarray). As to the kind of experiment: small molecules binding Wnt5a protein – biophysical, small-molecule microarray, 635/667 nm fluorescence, primary screen (AID 1142).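 Note: fluorescence read at 667 nm with signal to noise per printed feature.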 As to conditions: 635 nm fluorescence, higher = more signal.
Assay [12] can be described thus: ATP-based viability of Huh7 replicon cells – cell-based, CellTiter-Glo luminescence, basal, 48 h, cytotoxicity control for HCV replication inhibitor project, primary screen (AID 1143).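 Note: Huh7 hepatoma cells carrying a hepatitis C replication reporter with no stimulus; test concentration not given here.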 As to conditions: higher = more signal, called active from +8 up or from −8 down. In general terms: Replicon systems follow genome replication, usually without infectious particles.
Assay [13] in a line: Pseudomonas biofilm growth suppression – PAO1 strain, BacTiter-Glo luminescence, LB-PBS, primary screen (AID 1144). As to conditions: P. aeruginosa PAO1 biofilm, 12 h, higher = more signal.
A short description of assay [14]: basal CRE-LacZ reporter activity in PC12 – cell-based, unstimulated, primary screen (AID 1145). As to conditions: no forskolin, luminescence, 4.5 h, higher = more signal, called active from +8 up or from −8 down.
A short description of assay [15]: forskolin-driven CRE-LacZ activity in PC12 – cell-based, CRE-LacZ reporter, forskolin-stimulated, primary screen (AID 1146).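 Note: PC12 cells with 6xCRE LacZ reporter stimulated by forskolin 10 µM; beta-galactosidase reporter signal reflecting CREB driven transcription.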 As to conditions: luminescence, 4.5 h, higher = more signal, called active from +8 up or from −8 down.
The target of assay [16] is Streptavidin (Streptomyces avidinii) (UniProt P22629). As to the kind of experiment: compounds binding control protein streptavidin – biophysical, small-molecule microarray, 635/667 nm fluorescence, artefact control for SMM compound annotation, primary screen (AID 1147).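 Note: signal reflects streptavidin binding to arrayed compounds as a control protein.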 As to conditions: higher = more signal.
Assay [17] is described as follows: probe aInhba binding on compound microarray – biochemical, small-molecule microarray, 635/667 nm fluorescence, primary screen (AID 1148).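 Note: score merges 667nm spot fluorescence with signal-to-noise for antibody binding to printed compounds.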 As to conditions: higher = more signal.
The target of assay [18] is Torsin-1A (Homo sapiens) (UniProt O14656). As to the kind of experiment: TOR1A wild-type binding on microarray – cell lysate, small-molecule microarray, lysate, 635/667 nm, primary screen (AID 1149). As to conditions: COS7 hTOR1A-WT lysate, 635 nm fluorescence, higher = more signal.
Assay [19] shares this target. As to the kind of experiment: torsin A mutant lysate binding on microarrays – cell lysate, small-molecule microarray, COS7 lysate, 635/667 nm fluorescence, primary screen (AID 1150).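 Note: score pools 667 nm emission and signal to noise measuring lysate protein binding.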 As to conditions: COS7 hTOR1A mutant lysate, 635 nm fluorescence, higher = more signal.
For assay [20], the system named is Sonic hedgehog protein (Shh). As to the kind of experiment: Sonic hedgehog microarray binding compounds – biochemical, small-molecule microarray, 635/667 nm fluorescence, primary screen (AID 1151).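 Note: Shh protein binding to compounds spotted on small-molecule microarray slides; score combines spot fluorescence intensity with signal-to-noise across triplicate slides.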 As to conditions: 635 nm fluorescence, higher = more signal.

Calls of active or inactive are those of the source. Unless noted, the rule behind the calls is not given here.

Chain of Luciferin 4-monooxygenase (Photinus pyralis) (P08659 whole entry, looked up): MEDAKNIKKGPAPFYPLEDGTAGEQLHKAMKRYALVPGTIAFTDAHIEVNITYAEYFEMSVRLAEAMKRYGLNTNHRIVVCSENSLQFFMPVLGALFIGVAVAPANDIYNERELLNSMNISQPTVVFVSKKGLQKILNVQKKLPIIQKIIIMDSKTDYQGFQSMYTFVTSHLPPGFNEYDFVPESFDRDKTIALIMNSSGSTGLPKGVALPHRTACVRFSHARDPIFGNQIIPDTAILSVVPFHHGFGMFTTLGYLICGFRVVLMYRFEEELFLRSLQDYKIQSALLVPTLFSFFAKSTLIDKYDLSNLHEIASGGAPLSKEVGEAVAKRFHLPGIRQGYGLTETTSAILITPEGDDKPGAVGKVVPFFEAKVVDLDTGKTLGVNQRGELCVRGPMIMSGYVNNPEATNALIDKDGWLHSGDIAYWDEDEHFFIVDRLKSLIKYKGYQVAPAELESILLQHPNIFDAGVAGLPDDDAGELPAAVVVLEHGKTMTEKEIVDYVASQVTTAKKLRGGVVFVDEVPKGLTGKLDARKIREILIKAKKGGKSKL
Chain of Follistatin (Homo sapiens) (P19883 whole entry, looked up): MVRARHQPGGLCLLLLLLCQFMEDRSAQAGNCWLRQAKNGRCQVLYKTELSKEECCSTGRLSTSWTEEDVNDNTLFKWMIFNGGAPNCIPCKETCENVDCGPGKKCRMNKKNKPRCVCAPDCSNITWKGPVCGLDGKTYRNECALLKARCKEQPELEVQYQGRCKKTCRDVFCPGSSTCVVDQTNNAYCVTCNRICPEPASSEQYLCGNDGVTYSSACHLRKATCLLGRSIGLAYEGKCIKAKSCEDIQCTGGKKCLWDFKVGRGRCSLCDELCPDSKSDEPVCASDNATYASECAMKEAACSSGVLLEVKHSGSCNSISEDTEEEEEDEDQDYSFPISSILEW
Chain of Streptavidin (Streptomyces avidinii) (P22629 whole entry, looked up): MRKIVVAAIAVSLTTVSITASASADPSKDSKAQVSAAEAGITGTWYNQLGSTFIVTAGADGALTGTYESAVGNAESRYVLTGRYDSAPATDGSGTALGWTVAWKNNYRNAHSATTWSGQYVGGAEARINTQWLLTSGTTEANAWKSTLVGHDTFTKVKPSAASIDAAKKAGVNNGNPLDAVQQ
Chain of Fibroblast growth factor 2 (Homo sapiens) (P09038 whole entry, looked up): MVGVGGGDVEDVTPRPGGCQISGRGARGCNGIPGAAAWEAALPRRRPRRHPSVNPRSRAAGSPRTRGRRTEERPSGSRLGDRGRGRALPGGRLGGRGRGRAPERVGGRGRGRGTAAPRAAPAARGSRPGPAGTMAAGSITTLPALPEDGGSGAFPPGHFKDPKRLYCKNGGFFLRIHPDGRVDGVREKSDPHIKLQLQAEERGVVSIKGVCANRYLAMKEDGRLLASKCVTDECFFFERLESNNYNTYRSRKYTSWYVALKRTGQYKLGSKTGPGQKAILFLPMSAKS
Chain of Torsin-1A (Homo sapiens) (O14656 whole entry, looked up): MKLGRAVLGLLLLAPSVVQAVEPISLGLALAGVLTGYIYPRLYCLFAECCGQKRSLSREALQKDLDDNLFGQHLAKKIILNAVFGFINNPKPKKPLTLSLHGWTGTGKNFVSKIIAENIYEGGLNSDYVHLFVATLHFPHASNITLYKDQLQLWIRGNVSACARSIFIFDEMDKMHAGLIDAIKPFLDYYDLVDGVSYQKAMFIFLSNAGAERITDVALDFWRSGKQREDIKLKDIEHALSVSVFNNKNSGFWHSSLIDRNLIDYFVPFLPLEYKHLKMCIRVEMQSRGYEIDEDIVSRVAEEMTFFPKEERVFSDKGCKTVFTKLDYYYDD
Chain of Focal adhesion kinase 1 (Homo sapiens) (Q05397 whole entry, looked up): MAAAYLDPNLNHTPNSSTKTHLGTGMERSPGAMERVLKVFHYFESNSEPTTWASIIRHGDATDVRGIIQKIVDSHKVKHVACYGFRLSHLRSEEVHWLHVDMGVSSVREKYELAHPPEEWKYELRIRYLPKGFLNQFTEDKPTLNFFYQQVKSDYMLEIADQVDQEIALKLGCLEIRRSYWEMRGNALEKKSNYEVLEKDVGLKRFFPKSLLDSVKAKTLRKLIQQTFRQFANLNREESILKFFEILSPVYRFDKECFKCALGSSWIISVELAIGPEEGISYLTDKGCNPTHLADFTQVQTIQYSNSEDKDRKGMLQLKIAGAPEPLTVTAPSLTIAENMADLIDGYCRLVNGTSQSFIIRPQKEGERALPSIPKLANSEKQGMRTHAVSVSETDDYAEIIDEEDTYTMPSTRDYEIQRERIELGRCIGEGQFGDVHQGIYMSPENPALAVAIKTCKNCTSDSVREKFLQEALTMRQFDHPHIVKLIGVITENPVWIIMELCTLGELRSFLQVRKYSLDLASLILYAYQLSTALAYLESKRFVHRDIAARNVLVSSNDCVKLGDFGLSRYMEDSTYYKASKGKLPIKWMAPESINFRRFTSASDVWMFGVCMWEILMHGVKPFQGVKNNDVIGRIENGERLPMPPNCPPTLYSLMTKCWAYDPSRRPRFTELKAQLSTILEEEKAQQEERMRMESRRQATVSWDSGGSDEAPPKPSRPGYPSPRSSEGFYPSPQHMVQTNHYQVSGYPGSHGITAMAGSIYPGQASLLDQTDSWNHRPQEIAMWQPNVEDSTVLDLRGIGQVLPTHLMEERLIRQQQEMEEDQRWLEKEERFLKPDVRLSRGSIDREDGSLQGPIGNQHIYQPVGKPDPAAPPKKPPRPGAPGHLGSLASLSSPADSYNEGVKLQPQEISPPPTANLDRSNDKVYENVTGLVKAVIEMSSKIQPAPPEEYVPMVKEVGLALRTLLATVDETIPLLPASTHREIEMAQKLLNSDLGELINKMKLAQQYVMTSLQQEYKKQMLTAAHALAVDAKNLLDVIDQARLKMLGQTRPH

Turning to `COc1ccc(C(=O)Nc2cccc(CN3C(=O)[C@]4(O[C@H](CC(=O)N5CCC[C@H]5CO)[C@@H]([Si](C)(C)c5ccc(OC)cc5)[C@@H]4C)c4ccccc43)c2)cc1`, the composite z-score was found to be 1.22 in assay [1]; 1.15 in [2]; 0.407 in [3]; 0.634 in assay [4]; 1.03 in assay [5]; 1.33 in [6]. The composite z-score in assay [8] was 0.728; in assay [9], 0.595; in [11] it was 0.278; in assay [16] it was -0.349; in [17] it was -0.15; in [18], 0.421. Moreover, the composite z-score was 0.812 in assay [19] and 1.79 in assay [20]. Further, the z-score is -0.407 in assay [7]; -0.895 (inactive) in assay [10]; -5.56 (inactive) in assay [12]; 1.16 (inactive) in assay [13]; 0.105 (inactive) in assay [14]; -0.748 (inactive) in assay [15].

As to `CC(C)OC(=O)CC(=O)CC(O)c1ccc(C#N)cc1` (stereo not given), the composite z-score in assay [1] was 0.548; in assay [2], 1.14; in [3], 0.762; in assay [4], 1.04; in assay [5] it was -0.337; in assay [6], -0.581. Further, the composite z-score is -0.783 in assay [8]; 0.731 in [9]; -0.0818 in assay [11]; -0.425 in [16]; 0.0816 in assay [17]; 2.11 in assay [18]. Also, the composite z-score in assay [19] was 2; in [20] it was -0.305. In addition, the z-score in [7] is 0.409; in [10], 0.902 (inactive); in [12], -1.68 (inactive); in assay [13], -0.577 (inactive); in assay [14], -0.583 (inactive); in [15] it was -1.27 (inactive).

As to `O=C1C=CC(=O)[C@@H]2CC(COc3ccccc3)=C3[C@@H](CCc4ccccc4)OB(O)C[C@@H]3[C@H]12`, the composite z-score was 0.346 in assay [1]; 0.273 in assay [2]; -0.0461 in assay [3]; -0.0249 in [4]; 1.08 in assay [5]; 0.45 in [6]. The composite z-score in assay [8] is 0.411; in assay [9], -0.158; in assay [11], 0.135; in [16], -0.132; in assay [17], -0.231; in [18], -0.386. Besides, the composite z-score in assay [19] was -0.0222; in [20] it was 1.3. Besides, the z-score in assay [7] is -1.59; in assay [10] it was -3.18 (inactive); in assay [12] it was -2.77 (inactive); in assay [13] it was 0.452 (inactive); in assay [14] it was 4.76 (inactive); in assay [15] it was 4.47 (inactive).

In the case of `CC(=O)NCCCC[C@@H]1NC(=O)[C@@H]2C[C@H](C(=O)NCCCCCCNC(=O)CS)[C@H](c3ccc(O)cc3)N2C1=O`, the composite z-score was determined as 3.39 in [1]; 0.964 in [2]; 0.208 in [3]; 0.224 in [4]; 0.304 in [5]; 0.104 in assay [6]. Further, the composite z-score in assay [8] was 0.236; in [9], 0.418; in assay [11], -0.126; in assay [16], 0.453; in assay [17], -0.0944; in assay [18] it was 0.957. Moreover, the composite z-score in [19] is 0.936; in [20] it was 0.377. In addition, the z-score in assay [7] is -0.177; in [10], -0.557 (inactive); in assay [12], 0.448 (inactive); in assay [13], -0.388 (inactive); in assay [14] it was -0.268 (inactive); in assay [15], -0.277 (inactive).

Turning to `C[N+](C)(C)CCCCCCNC(=O)[C@H]1C[C@H]2C(=O)N3CCC[C@H]3C(=O)N2[C@H]1c1ccc(O)cc1`, the composite z-score in assay [1] is -0.167; in assay [2], 0.0132; in assay [3], -0.166; in assay [4], -0.876; in assay [5], 1.14; in assay [6], 0.693. The composite z-score was 1.12 in [8]; -0.411 in assay [9]; -0.214 in assay [11]; -0.715 in assay [16]; 0.0184 in [17]; 0.0048 in assay [18]. Besides, the values for the composite z-score in assay [19] and in assay [20] were 0.599 and 1.92, respectively. Also, the z-score in assay [7] is -1.39; in assay [10] it was 0.908 (inactive); in assay [12] it was -2.61 (inactive); in [13] it was -0.911 (inactive); in assay [14] it was -0.813 (inactive); in assay [15], -0.935 (inactive).
